# Screens: PubChem BioAssay, Pan Lab, Icahn School of Medicine at Mount Sinai
# ROC1-CUL1 inh = inhibitors of human ROC1-CUL1 ubiquitin ligase activity. P62877+Q13616. 140,000 tested, 0.6% active. inhibition, % at 10 µM. in vitro K48 di-Ub FRET, acceptor:donor ratio, 45 min; in the data active = inhibition above about 25%
# Target sequence (P62877 whole entry, looked up): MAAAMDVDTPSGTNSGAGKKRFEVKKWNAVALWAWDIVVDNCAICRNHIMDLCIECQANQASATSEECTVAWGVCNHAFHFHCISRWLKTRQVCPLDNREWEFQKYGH
# Target sequence (Q13616 whole entry, looked up): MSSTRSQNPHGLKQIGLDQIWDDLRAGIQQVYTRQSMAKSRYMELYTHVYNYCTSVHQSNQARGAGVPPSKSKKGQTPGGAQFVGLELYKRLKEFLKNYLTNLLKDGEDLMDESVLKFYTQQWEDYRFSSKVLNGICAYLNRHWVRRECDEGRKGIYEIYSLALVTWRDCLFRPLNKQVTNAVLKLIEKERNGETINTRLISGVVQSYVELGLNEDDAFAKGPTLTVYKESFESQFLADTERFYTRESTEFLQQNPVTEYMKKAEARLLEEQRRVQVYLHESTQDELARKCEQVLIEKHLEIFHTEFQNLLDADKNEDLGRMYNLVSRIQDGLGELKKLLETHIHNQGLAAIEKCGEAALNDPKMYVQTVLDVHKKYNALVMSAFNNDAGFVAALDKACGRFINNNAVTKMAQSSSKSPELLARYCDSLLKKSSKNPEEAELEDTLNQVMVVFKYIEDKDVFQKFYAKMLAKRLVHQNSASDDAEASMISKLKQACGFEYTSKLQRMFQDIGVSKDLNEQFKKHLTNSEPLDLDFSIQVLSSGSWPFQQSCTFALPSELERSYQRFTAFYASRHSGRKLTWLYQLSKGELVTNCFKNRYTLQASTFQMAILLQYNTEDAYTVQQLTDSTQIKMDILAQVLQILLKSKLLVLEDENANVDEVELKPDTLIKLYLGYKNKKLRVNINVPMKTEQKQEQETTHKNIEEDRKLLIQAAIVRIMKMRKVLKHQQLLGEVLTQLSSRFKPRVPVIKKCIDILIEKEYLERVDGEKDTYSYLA
# * hit, by the source's call. The full list was thinned out, with hits kept by preference.
SMILES,ROC1-CUL1 inh
Cn1ccnc1CN1CCN(C(=O)c2cc(COc3ccccc3)[nH]n2)CC1,-4
COc1cccc(C=C2C(=O)N(C)C(=O)N(C)C2=O)c1,-4
O=C(/C=C/c1cccnc1)c1ccc(F)cc1,49*
O=C1c2ccccc2C(=O)N1CN1CCCCCC1,4
Cc1ccc(/C=C2/C(=O)N(C)C(=S)N2C)cc1,-7
CSCCCNCc1c(C(=O)N2CCOCC2)nc2ccccn12,-5
COc1ccc(C(=O)Oc2ccc(C(c3c(C)[nH][nH]c3=O)c3c(C)[nH][nH]c3=O)cc2OC)cc1,13
CCCC(=O)Oc1ccc(C2Oc3nc(SC)nnc3-c3ccccc3N2C(=O)CCC)cc1OCC (centres undefined),-7
C(=C1Sc2ccccc2S1)c1ccco1,57*
Cc1cc(/C=c2/sc3n(c2=O)C(c2ccc(F)cc2)C2=C(N=3)c3ccccc3CC2)c(C)n1-c1ccc(C(=O)O)cc1 (centres undefined),0
CCc1ccc(S(=O)(=O)Nc2cc(SCC(=O)O)c(O)c3ccccc23)cc1,108*
CC(C)C(=O)Oc1ccc2c(=O)c(Oc3ccc4ccccc4c3)coc2c1,5
CC(C)(C)c1ccc(S(=O)(=O)Nc2ccc(Cl)cc2Cl)cc1,-2
S=C1N=C2c3ccccc3CCC2C(c2cccs2)N1 (centres undefined),-12
CCCCCCCC1=NN2C(=N)/C(=C/c3ccc(-c4ccc(Cl)cc4)o3)C(=O)N=C2S1,3
CCN(CC)c1ccc(/C=C2\C(=O)NN(c3ccc(Cl)c(Cl)c3)C2=O)cc1,2
COc1cc(/C=c2\sc3n(c2=O)C(c2ccccc2)C2=C(N=3)c3ccccc3CC2)cc(OC)c1O (centres undefined),5
O=C(NC1CC1)C1CCCN(C2CCN(Cc3cccc(F)c3)CC2)C1 (centres undefined),1
O=[N+]([O-])c1cnccc1Sc1cccc(C(F)(F)F)c1,9
O=C(CSC(=S)N1CCOCC1)Nc1nc(-c2ccccc2)cs1,-3
COC(=O)c1cc(-c2ccc(/C=C3/C(=O)NN(c4ccc(C)cc4)C3=O)o2)ccc1Cl,13
Cc1oc2cc(OC(C)C)ccc2c(=O)c1Oc1ccccc1F,0
COc1ccc(CNC(=O)CCC2CCCN(Cc3cccc(C)c3)C2)c(OC)c1 (centres undefined),6
CN1CCCC2(CCN(Cc3ccc(-c4ccccc4Cl)o3)C2)C1=O (centres undefined),2
COc1ccc(S(=O)(=O)N=C2C=C(Sc3ccc(C)cc3)C(=O)c3ccccc32)cc1,-14
SMILES,ROC1-CUL1 inh
O=C1NN(c2cccc(F)c2)C(=O)/C1=C\c1ccc(-c2ccc(C(=O)O)cc2)o1,6
Cc1[nH]c2ccccc2c1N=Nc1ccc(-c2ccccc2)cc1,4
Cc1nc2c(Br)ccc(Br)c2nc1C,-5
O=C1OC(c2ccco2)=NC1C=Nc1ccc(I)cc1 (centres undefined),0
CCOC(=O)c1ccc(-c2ccc(Br)cc2)o1,-13
CC(C)(C)c1ccc(C(=O)Oc2cccc(/C=C3\C(=N)N4N=C(c5ccco5)SC4=NC3=O)c2)cc1,96*
COc1ccc(OC)c(-n2c(-c3ccc4ccccc4n3)n[nH]c2=S)c1,2
COC(=O)C1C2(C)N=c3s/c(=C\c4cc(Cl)cc(Cl)c4O)c(=O)n3C3c4ccccc4OC312 (centres undefined),41*
CCOC(=O)C1=C(c2ccccc2)N=c2s/c(=C/c3ccccc3O)c(=O)n2C1c1cccc(OC)c1 (centres undefined),1
CC(C)(C)NC(=O)c1ccc2c(c1)C(=O)N(C1CCCCC1)C2=O,0
CCOC(=O)c1nnn2c1nc(Cl)c1ccccc12,79*
CC1CCc2c(sc3nnn(Cc4cccc(C(=O)OC(C)C)c4)c(=O)c23)C1 (centres undefined),-4
O=C1CSC2=NC3=C(CCC/C3=C\c3ccc(Br)cc3)C(c3ccc(Br)cc3)N12 (centres undefined),11
COc1ccc(C2C(C)C(NCc3ccc(OC(C)C)cc3)NS2(=O)=O)cc1 (centres undefined),-4
CC(C)(C)NC(=O)c1ccc(N2CCOCC2)cc1,4
O=C(Oc1ccc(S(=O)(=O)O)cc1C(=O)O)c1ccc(=O)oc1,5
Cc1cc(C=C2C(=O)c3ccccc3C2=O)ccc1N1CCCC1,11
CCCN1CCC(NC(=O)C(C)Oc2ccccc2C)CC1 (centres undefined),4
CC1(C)C2N=NC1C1C3CCC(C3)C12 (centres undefined),12
CS(=O)(=O)C(C(=O)c1ccccc1)C(=O)c1ccccc1,-5
CCOc1cc(/C=C2\C(=O)NN(c3ccc(I)cc3)C2=O)ccc1O,0
COc1ccc(/C=C2/C(=O)NN(c3ccc(I)cc3)C2=O)cc1,2
Cc1cc(C)cc(-n2c(C)c(C)n3c4c(=O)n(C)c(=O)n(C)c4nc23)c1,4
CCOCC(=O)Nc1c(C(C)C)cccc1C(C)C,5
COc1cccc(OC)c1C(=O)Oc1ccc2c(=O)c(Oc3ccc4ccccc4c3)c(C(F)(F)F)oc2c1,-2
SMILES,ROC1-CUL1 inh
COc1cc(NC(C)=O)c(-c2c(NC(C)=O)cc(OC)c(OC)c2OC)c(OC)c1OC,5
Brc1ccc(C#Cc2ccccc2)cc1,-3
CC(=O)N1CCN(S(=O)(=O)c2ccc(F)cc2)CC1,-3
COc1ccc(CNc2ccc(N3CCOCC3)cc2)c(OC)c1,1
COc1cc(/C=C2\C(=O)N(c3ccc(C)cc3)N=C2C)ccc1OCC(=O)Nc1ccc(C(=O)O)cc1,-2
CCc1cccc(C)c1NC(=O)CCn1nc(C)c2c(C)n(-c3ccccc3)nc2c1=O,2
O=C(NCC1CCCN(C2CSCCSC2)C1)C1(c2ccc(Cl)cc2)CC1 (centres undefined),6
CC(C)OC(=O)c1nc(Cl)c(Cl)c(N)c1Cl,0
N=C1/C(=C/c2ccc(-c3ccc(F)cc3)o2)C(=O)N=C2SC(C(F)(F)F)=NN12,93*
CCOc1ccc(N=CC2N=C(c3ccccc3)OC2=O)cc1 (centres undefined),-3
CN1C(=O)/C(=C/c2ccc(-c3ccc(C(=O)O)cc3)o2)SC1=Nc1ccc(C(=O)O)cc1,29*
CC(=O)Oc1ccc(-n2c(C)cc(/C=C3\C(=O)N(c4ccccc4)N=C3C)c2C)cc1,4
COC(=O)c1ccccc1-c1ccc(/C=C2\C(=O)NN(c3ccc(Br)cc3)C2=O)o1,11
Cc1cccc(C)c1NC(=O)CN1C(=O)S/C(=C\c2cccn2-c2cccc(C(=O)O)c2)C1=O,-3
O=C1NN(c2ccc(Cl)c(Cl)c2)C(=O)/C1=C/c1cc2c(cc1[N+](=O)[O-])OCO2,64*
O=C1/C(=C\c2cn(Cc3ccc(F)cc3)c3ccccc23)SC(=Nc2ccccc2)N1CCc1ccccc1,-1
CCOc1cc(C(c2c(C)[nH]n(-c3ccccc3)c2=O)c2c(C)[nH]n(-c3ccccc3)c2=O)ccc1OCc1ccc(Cl)cc1,19
COc1cc(/C=C2\C(=O)NN(c3ccccc3)C2=O)cc(Br)c1OCc1ccccc1C,94*
Cc1ccc(NC(=O)CN2C(=O)S/C(=C\c3cccn3-c3cccc(C(=O)O)c3)C2=O)c(C)c1,72*
Brc1nsc(SCSc2nc(Br)ns2)n1,33*
Cc1c2ccccc2nc2ccc3ccccc3c12,-2
